Results on 90 compounds are retold here after PubChem BioAssay AID1851 (National Center for Advancing Translational Sciences (NCATS), 2009).

Each structure is given as a SMILES string. Several values for one entry are separate records, joined by “and”; a condition that tells them apart may be missing. Identical values can stand only once. In all, about 16,000 compounds went through this assay and about 2,600 (16%) were called active. Inconclusive results (about 20%) are left out. Calls follow the shape of the dose curve; as a rule, active = well fitted curve in the direction sought with a large enough effect; inconclusive = small, poorly fitted or top-dose-only effect, or effect the other way; inactive = no such curve, though single readings can be large or run the other way. A selection follows.
% is scaled to controls: 0 for no effect and ±100 for the full control effect.

Cytochrome P450 2D6 (Homo sapiens), sequence (P10635 whole entry, looked up): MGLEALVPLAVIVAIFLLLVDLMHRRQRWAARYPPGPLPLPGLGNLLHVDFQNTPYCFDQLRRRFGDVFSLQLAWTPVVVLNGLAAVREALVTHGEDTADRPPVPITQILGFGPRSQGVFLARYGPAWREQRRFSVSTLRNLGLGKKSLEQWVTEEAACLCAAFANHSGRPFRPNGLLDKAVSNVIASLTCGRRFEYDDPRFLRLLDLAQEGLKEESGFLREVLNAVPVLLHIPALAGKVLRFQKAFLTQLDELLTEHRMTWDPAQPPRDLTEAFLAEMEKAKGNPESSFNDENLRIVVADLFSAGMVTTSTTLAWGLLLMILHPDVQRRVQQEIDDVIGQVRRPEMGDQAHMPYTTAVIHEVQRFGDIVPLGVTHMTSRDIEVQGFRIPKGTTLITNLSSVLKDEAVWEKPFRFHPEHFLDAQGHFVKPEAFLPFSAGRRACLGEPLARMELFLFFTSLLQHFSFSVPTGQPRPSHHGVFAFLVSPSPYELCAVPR

The assay has as its target Cytochrome P450 2D6 (Homo sapiens) (UniProt P10635). Description: Cytochrome panel assay with activity outcomes. The following applies: recombinant CYP, pro-luciferin dealkylation, luminescence, p450-cyp2d6; series mostly up to 57.1 µM.
As usually defined, the AC50 is the concentration giving half of the maximal activity seen. For `C[C@@H]1c2ccccc2CN1CC1=NCCN1`, the AC50 entry is “inactive”. Still for that read-out and setting: under `CC(=O)N1CCC2(CCN(Cc3nccs3)CC2)CC1` stands “inactive”; under `COc1ccc(NC(=O)c2ccc(-n3cccn3)nc2)c(OC)c1`, “inactive”; under `CO[C@]1(NC(=O)C2SC(=C(C(N)=O)C(=O)O)S2)C(=O)N2C(C(=O)O)=C(CSc3nnnn3C)CS[C@H]21` (stereo not given in full), “inactive”. On to `Cc1cc(C)c(-c2cc([C@H](C)O/N=C\[C@@H](C)[C@H](OCc3ccccc3)C(C)C)on2)c(C)c1`, for which the activity, negative = inhibition is -7.16% [at 11.4 µM] (inactive). Same read-out and setting: the same measure for `NCCNS(=O)(=O)c1ccc(N)cc1`: 1.63% [at 11.4 µM] (inactive).

For the compound `CC(=O)NNC(=O)N1Cc2ccccc2Oc2ccc(Cl)cc21`, the AC50 was 6.31 µM (active). Same read-out and setting: under `COc1ccc(C(=O)N2CCC[C@@]3(CCN(Cc4ccccc4)C3)C2)cc1` stands 7.94 µM (active). For `O=C1C=C(Nc2nc(C(=O)O)cc(=O)[nH]2)c2ccccc2C1=O`, the activity, negative = inhibition is -6.72% [at 11.4 µM] (inactive). In the case of `O=C(O)c1cccc(SSc2cccc(C(=O)O)c2)c1`, the activity, negative = inhibition is -12% [at 11.4 µM] (inactive). With `CCC(=O)NNC(=O)CCC(=O)Nc1ccccc1`, the AC50 result was “inactive”.

With `C/C(CCC(=O)OC[C@@H]1O[C@H](C#Cc2ccccc2)C=C[C@@H]1Oc1ccc(C)cc1)=N/O[C@@H](C)c1cn([C@H](CO)Cc2ccccc2)nn1`, the activity, negative = inhibition was -5.83% [at 11.4 µM] (inactive) and -8.36% [at 11.4 µM] (inactive).

For `COc1ccc(N2CCN(S(=O)(=O)c3ccc4c(c3)CCCC4)CC2)c([N+](=O)[O-])c1`, the AC50 result is “inactive”. Same read-out and setting: under `O=C(c1cccc(F)c1)N1CCC2(CC1)CCN(c1ccncc1)CC2` stands 20 µM (active). `Cc1ccc2nc(NC(=O)COC(=O)c3ccc(Br)o3)sc2c1`: the AC50 is 15.8 µM (active). On the same count and under the same terms, under `CCOC(=O)CSc1cc(C(F)(F)F)nc(-c2ccccn2)n1` stands “inactive”.

For `N/C(=N\O)c1cn([C@@H]2O[C@@H](CO)[C@H](O)[C@@H]2O)c2ncnc(NO)c12`, the activity, negative = inhibition was 14.4% [at 11.4 µM] (inactive). Same read-out and setting: under `COC(=O)C/C=C\[C@@H](C)[C@@H](/C=N\O[C@@H](C)CN1CCCCc2nc(C)c(C)cc21)NS(=O)(=O)c1ccc(C)cc1` stands 2.33% [at 11.4 µM] (inactive). With `COC(=O)C/C=C\[C@@H](C)[C@@H](/C=N\O[C@@H](C)c1cn([C@H](CO)Cc2ccccc2)nn1)NS(=O)(=O)c1ccc(C)cc1`, the activity, negative = inhibition was -17.6% [at 11.4 µM] (inactive).

As for `CCn1c(SCC(=O)c2ccccc2)nnc1-c1cccs1`, the AC50 was 14.1 µM (active). Consider `C/C(CCN1CCc2nc(-c3ccccc3)c(-c3ccccc3)cc2C1)=N\OC[C@@H](C)[C@H](OCc1ccccc1)C(C)C`, for which the activity, negative = inhibition was 13.5% [at 11.4 µM] (inactive). In the case of `COc1ccc(/C=C\C(=O)Nc2ccccc2C(=O)O)cc1OC`, the AC50 entry was “inactive”. Same read-out and setting: the same measure for `Cc1c(Cl)cccc1Nc1ccccc1C(=O)O`: “inactive”; for `CC(=O)NS(=O)(=O)c1ccc(NC(=O)NC2CCCCC2)cc1`: “inactive”; for `C=CCSc1nc(Oc2ccccc2)c2sccc2n1`: “inactive”. With `O=C(O)CCSC1=NCCN1`, the activity, negative = inhibition is 15.4% [at 11.4 µM] (inactive). On to `Cc1ccc(S(=O)(=O)N[C@H]2COC(=O)C/C=C\[C@H](C)[C@@H](NS(=O)(=O)c3ccc(C)cc3)COC(=O)C/C=C\[C@@H]2C)cc1`, for which the activity, negative = inhibition was 8.84% [at 11.4 µM] (inactive). As for `Cc1ccc(C(=O)c2ccc(CC(=O)O)n2C)cc1`, the AC50 result was “inactive”. As for `COCCN1C(=O)C(=O)/C(=C(/O)c2cccc(OC)c2)C1c1ccc(C)o1` (stereo not given), the AC50 result is “inactive”.

With `COc1ccc2[nH]cc(C=O)c2c1`, the AC50 result was “inactive”.

On to `Cc1sc2nc(SCC(=O)C(C)(C)C)n(Cc3ccco3)c(=O)c2c1C`, for which the AC50 entry was “inactive”. The same measure, in the same setting: the same measure for `CCCOc1ccc(Cn2c(C)nc([N+](=O)[O-])c2SCC(O)COC)cc1[N+](=O)[O-]` (stereo not given): 12.6 µM (active); for `N#Cc1c(N)nc2c(c1-c1cccc(O)c1)CCCCCC2`: “inactive”. Same read-out and setting: under `COc1cccc(Nc2ncc3nc(-c4cccs4)c(=O)n(Cc4cccs4)c3n2)c1` stands “inactive”; under `Cc1ccnc(N2C(=O)C3C4CC(C(Br)C4Br)C3C2=O)c1` (stereo not given), “inactive”. Consider `Cc1cc(Br)ccc1NCc1ccccn1`, for which the AC50 is 15.8 µM (active). Still for that read-out and setting: under `CCNc1ncc2nc(-c3cccs3)c(=O)n(Cc3cccc(OC)c3)c2n1` stands “inactive”; under `CS(=O)(=O)N1CCC2(CC1)CN(c1ccc(-c3ccccc3)cc1)C2`, “inactive”; under `Cc1c(Br)c([N+](=O)[O-])nn1C(C)C(=O)Nc1nccs1` (stereo not given), “inactive”. On the same count and under the same terms, under `C=CCN=C1CC(C)(C)CC(=O)/C1=C(/O)CCC(=O)OC` stands “inactive”. For `O=C(O)/C=C\C(=O)Nc1ncn[nH]1`, the activity, negative = inhibition was 3.54% [at 11.4 µM] (inactive). `COC(=O)c1cnn(C(=O)c2cc(OC)ccc2Br)c1N`: the AC50 result was “inactive”. On the same count and under the same terms, under `CCOc1ccc(N2C(=O)/C(=C/c3cc(OC)c(OC)c(OC)c3)N(CC(=O)OC)C2=S)cc1` stands “inactive”; under `CCN(C(=O)COc1cc(=O)n(C)c2ccccc12)c1cccc(Cl)c1`, “inactive”. Turning to `Cc1nc2ccc(NC(=O)Nc3ccnc4cccnc34)cc2o1`, the AC50 is 10 µM (active). Regarding `CC1=NN(c2ccccc2)C(=O)/C1=C\N1CC(C)OC(C)C1` (stereo not given), the AC50 entry is “inactive”. In the case of `Cc1cc(N2CCN(C)CC2)n2nc(-c3ccc(Cl)cc3)nc2n1`, the activity, negative = inhibition is 15% [at 11.4 µM] (inactive).

Regarding `CCc1cc2c(=O)c(-c3nc4ccccc4n3C)c(C)oc2c(CN(CC)CC)c1O`, the AC50 result is “inactive”. Still for that read-out and setting: the same measure for `O=C(Nc1ncc(Cc2ccccc2)s1)C1COc2ccccc2O1` (stereo not given): “inactive”; for `C[C@@H](C(=O)Cc1ccc2ccccc2c1)[C@@H]1C[C@@]1(C)[C@@H](NP(=O)(c1ccccc1)c1ccccc1)c1ccccc1`: “inactive”; for `c1ccc(C(c2ccccc2)N2CC3(CCNCC3)C2)cc1`: 2.51 µM (active). On the same count and under the same terms, the same measure for `c1ccc(C(c2ccccc2)N2CC[C@@]3(CCCNC3)C2)cc1`: 15.8 µM (active). On the same count and under the same terms, under `CS(=O)(=O)Nc1cccc(-c2ccc3ncnc(NC4CCNCC4)c3c2)c1` stands “inactive”. With `Cc1nc2cnc(N3CCNCC3)nc2n(Cc2ccc(F)cc2)c1=O`, the AC50 entry was “inactive”. In the case of `CCc1cc(C(=O)NNC(=S)NCC2CCCO2)cs1` (stereo not given), the AC50 entry was “inactive”. The same measure, in the same setting: the same measure for `O=C(COc1ccc(Cl)cc1)N(Cc1ccccc1)c1ccccn1`: “inactive”. With `c1ccc(CCN2CCN=C2Cc2ccccc2)cc1`, the AC50 is 0.126 µM (active).

As for `C[C@H](O/N=C1/[C@H]2O[C@@H]2[C@@H](O)[C@H]2[C@H]1CCn1c(=O)n(-c3ccccc3)c(=O)n12)c1cn([C@H](CO)Cc2ccccc2)nn1`, the activity, negative = inhibition was -8.19% [at 11.4 µM] (inactive) and 10.1% [at 11.4 µM] (inactive). Turning to `NC(N)=NC(N)=Nc1ccc(S(=O)(=O)O)cc1`, the activity, negative = inhibition was 3.23% [at 11.4 µM] (inactive). Regarding `CCCCSc1nnc(-c2ccc(C)cc2)n1C`, the AC50 entry was “inactive”. On the same count and under the same terms, under `Cc1cccc(NC(=S)N2CCC(N(C)CC3CCCO3)CC2)c1C` (stereo not given) stands “inactive”. In the case of `O=C1CCC(c2ccccc2)(c2ccccc2)CC1`, the activity, negative = inhibition was 9.99% [at 11.4 µM] (inactive). For the compound `O=C1NCN(c2ccccc2)C12CCN(CCCC(c1ccc(F)cc1)c1ccc(F)cc1)CC2`, the AC50 is 10 µM (active) and 1.58 µM (active). Same read-out and setting: under `C/C(CC(=O)Nc1ccccn1)=N\NC(=O)C(=O)Nc1cccc(Cl)c1C` stands “inactive”. For `Cc1cc([N+](=O)[O-])nn1Cc1ccccc1F`, the AC50 entry was “inactive”. As to `Cn1c(=O)c2[nH]c([C@@H]3CC(=O)C[C@H](c4nc5c([nH]4)c(=O)n(C)c(=O)n5C)N3)nc2n(C)c1=O`, the activity, negative = inhibition is -10.1% [at 11.4 µM] (inactive).

As for `Cc1ccc(NC(=O)c2ccccc2C(=O)O)cc1C`, the activity, negative = inhibition is -8.28% [at 11.4 µM] (inactive). Still for that read-out and setting: the same measure for `O=C(O)[C@H](CCc1ccccc1)N1C(=O)c2ccccc2C1=O`: 15.2% [at 11.4 µM] (inactive). With `NCCSC[C@H](N)C(=O)O`, the activity, negative = inhibition is -2.62% [at 11.4 µM] (inactive). For the compound `O=C(COC(=O)c1cccc(S(=O)(=O)N2CCN(c3ccccc3)CC2)c1)NCc1ccco1`, the AC50 entry is “inactive”. On the same count and under the same terms, the same measure for `N/N=C1/c2ccccc2N[C@H]1OC(=O)Nc1ccccc1`: 3.16 µM (active); for `Clc1ccc(CCNc2nc3ccccc3s2)cc1`: 3.55 µM (active). Still for that read-out and setting: under `COc1ccc(C(=O)NNC(=S)NC(=O)c2ccco2)cc1` stands “inactive”. Take `CNc1ncnc2c1ncn2[C@@H]1O[C@H](CO)[C@@H](O)[C@@H]1O`: the activity, negative = inhibition was 4.56% [at 25.6 µM] (inactive). Turning to `Cc1ccc(OCC(=O)NNC(=O)c2cc3ccccc3o2)cc1`, the AC50 entry is “inactive”. The same measure, in the same setting: the same measure for `CN[C@]1(C)[C@H]2CC[C@@H](C2)C1(C)C`: “inactive”. In the case of `NCCNC(=S)S`, the activity, negative = inhibition was -18.7% [at 11.4 µM] (inactive).

On to `CCc1nnc(NC(=O)C2CCN(C(=O)NC3CCCCC3)CC2)s1`, for which the AC50 result is “inactive”. Still for that read-out and setting: under `CCOc1cc2[nH]c(=O)n(CCC(=O)NCc3ccc(OC)cc3)c(=O)c2cc1OCC` stands “inactive”. On to `CCOc1ccc(CCNC(=O)C2CCN(S(=O)(=O)CC)CC2)cc1OCC`, for which the AC50 entry was “inactive”. On the same count and under the same terms, the same measure for `COc1ccc(-c2c[n+]3c4n2CCCCC4=C(c2ccccc2)C3)cc1`: 1.78 µM (active). For `Cc1ccccc1-c1nc(N2CCOCC2)c2ccccc2n1`, the AC50 result is “inactive”. On the same count and under the same terms, the same measure for `O=C(Nc1nc(-c2ccccc2)cs1)c1ccc(Br)o1`: “inactive”; for `COc1cccc(Nc2ncc3nc(-c4cc(F)cc(F)c4)c(=O)n(CCC#N)c3n2)c1`: “inactive”. Consider `c1csc(CNc2ncnc3ccc(-c4ccoc4)cc23)c1`, for which the AC50 is 15.8 µM (active). On the same count and under the same terms, the same measure for `Cc1ccc(NS(=O)(=O)c2ccc(OCC(=O)Nc3cccc([N+](=O)[O-])c3)c(C)c2)cc1`: “inactive”; for `O=C(CSc1nc2nc(-c3cccs3)cc(C(F)(F)F)c2c(=O)[nH]1)NCc1ccco1`: “inactive”. Regarding `Cc1c(O)c(=O)n(-c2ccccc2)n1C`, the activity, negative = inhibition was -4.44% [at 25.6 µM] (inactive). Take `COc1ccc2[nH]cc(CCNc3ccnc(-c4ccc5c(c4)OCO5)n3)c2c1`: the concentration at half-maximal activity (AC50) was 7.94 µM (active). Consider `Cc1cccc(CNc2nc(-c3cccc(NS(C)(=O)=O)c3)nc3ccccc23)c1`, for which the AC50 is 12.6 µM (active).
